Compound activity deposited in PubChem BioAssay by National Center for Advancing Translational Sciences (NCATS).
DT40 TDP1 CPT: DT40-hTDP1 cell growth loss with CPT; 420,000 tested, 12% active; Potency, µM (highest dose often 46.2 µM), hits mostly inhibitors; AID 686979; chicken DT40 Tdp1-/-;hTDP1 cells + 20 nM CPT, ATP luminescence, 48 h; also: nearly all actives have a fitted effect of over 55% in size
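Chicken DT40 Tdp1-/- cells stably complemented with human TDP1 were seeded at 400 cells/well in medium containing 20 nM camptothecin, exposed to pin-transferred compounds, and grown at 37 °C for at least 48 hr. Viability was read as ATP luminescence.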
KB-V1 MDR tox: KB-V1 MDR subline cytotoxicity | KB-V1 MDR cells viability, CellTiter-Glo, 72 h | Potency, µM (doses to about 46.1 µM), usual class: cytotoxic | 400,000 tested, 3.4% active; also: nearly all actives have a fitted effect of over 60% in size
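Following 72 h at 37 degrees C with compound, KB-V1 cell viability was read by CellTiter-Glo luminescence, medium being phenol-red-free DMEM plus 10% FBS; concentration-response parameters came from normalized, curve-fitted qHTS data.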
DT40 TDP1 no CPT: qHTS for Inhibitors of human tyrosyl-DNA phosphodiesterase 1 (TDP1): qHTS in cells in absence of CPT; DT40 Tdp1-/- hTDP1 cells, no CPT, ATP luminescence, 48 h; Potency, µM (highest dose often 46.2 µM), usual class: inhibitors; 420,000 tested, 15% active; also: nearly all actives have a fitted effect of over 55% in size
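No-CPT arm: Tdp1-/-;hTDP1 DT40 cells (400/well) plus compounds, incubated ≥48 hr at 37 °C. Readout CellTiter-Glo luminescence.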
HT1080 IDH1KD tx: kills HT-1080 cells with IDH1 knockdown. 360,000 tested, 2% active. HT-1080 IDH1 knockdown viability, ATP luminescence, 48 h. Potency, µM (highest dose often 46.1 µM), actives largely listed as cytotoxic
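CellTiter-Glo luminescence after 48 h compound exposure at 37 degrees C of IDH1-knockdown HT-1080 cells in 5% FBS RPMI. %Activity scaled between DMSO wells and cell-free media wells, with curves fitted and assigned curve classes.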
KB-3-1 tox: kills parental KB-3-1 adenocarcinoma cells; KB-3-1 viability, CellTiter-Glo ATP luminescence, 72 h; 400,000 tested, 1.4% active; Potency, µM (titrated, usually from 46.1 µM), most hits filed as cytotoxic; also: nearly all actives have a fitted effect of over 60% in size
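Cells are dispensed, compounds pinned in, plates held at 37 °C for 72 h, then CellTiter-Glo is added and luminescence read after 10 minutes. Cell line: parental KB-3-1 in phenol-red-free DMEM, 10% FBS.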
HT1080NT lethal: kills 2HG-producing HT-1080-NT fibrosarcoma cells | HT-1080-NT fibrosarcoma viability, CellTiter-Glo ATP luminescence, 48 h | Potency, µM (titrated, usually from 46.1 µM), hits mostly cytotoxic | 360,000 tested, 1.6% active | AID 686970;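 also: NT is the 2HG producing partner of a matched IDH1 knockdown line; nearly all actives have a fitted effect of over 55% in size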
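HT-1080-NT; 750 cells/well; 5% FBS RPMI; 48 h compound, 37 degrees C; CellTiter-Glo luminescence; curve fitting and curve-class assignment.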
A number is an active result; n = inactive; u = inconclusive; x = no result shown; [ ] = remark or other dose. A selection: hits, their analogues and other compounds. The true share with any hit is near 19%. Calls follow the shape of the dose curve; as a rule, active = well fitted curve in the direction sought with a large enough effect; inconclusive = small, poorly fitted or top-dose-only effect, or another doubt; inactive = no such curve, though single readings can be large; an effect the other way counts as inactive or inconclusive.

SMILES	DT40 TDP1 CPT	KB-V1 MDR tox	DT40 TDP1 no CPT	HT1080 IDH1KD tx	KB-3-1 tox	HT1080NT lethal
Cc1ccc2c(C)c(C(=O)N3CCCCC3CO)oc2c1C (stereo unspecified)	18µM	n	13µM	n	n	n
CC(C)(C)c1ccc(C(=O)NC2(C(F)(F)F)NC(=O)N(CCc3ccccc3)C2=O)cc1 (stereo unspecified)	20.6µM	n	23.1µM	x	n	x
O=C(Nc1ccc(N2CCOCC2)cc1)C1CCCN(S(=O)(=O)c2ccccc2)C1 (stereo unspecified)	u	n	u	n	n	n
Cc1cc(C(=O)Nc2ccccc2-c2nc(CNC(=O)c3cc4ccccc4cn3)c(C)o2)c(C)o1	n[9.04 µM]	x	n	x	x	x
O=C(c1ccncc1)N1CCC2(CCCN(c3ccccc3)C2)CC1	n	x	n	x	x	x
Cc1cccc(-n2nnnc2SCn2nnc3ccccc3c2=O)c1	u	13µM	u	n	n	n
FC(F)(F)c1cccc(N2CCN(C(=S)NC3CCCC3)CC2)c1	u	u	16.4µM	u	u	u
COc1cc2c(cc1OC)C(C(=O)NCCN(C)C)C(c1cccs1)N(C)C2=O (stereo unspecified)	n	u	n	n	n	n
CCOC(=O)C1CN(S(=O)(=O)c2cccs2)c2ccc(CC(=O)OC)cc2O1 (stereo unspecified)	n	u	n	n	n	n
CCOc1cccc(-c2nn3c(-c4ccco4)nnc3s2)c1	u	9.2µM	u	n	u	n
O=C(Nc1ccc(N2CCN(C(=O)c3ccco3)CC2)c(Cl)c1)c1cccnc1	u	n	u	n	n	n
Cc1cc(N=Cc2c(O)n(-c3cccc(Cl)c3)c(=O)c3ccccc23)no1	12µM	n	21µM	n	n	n
COc1ccc(S(=O)(=O)N2CCN(c3nc(-c4cccnc4)nc4ccccc34)CC2)cc1	18µM	u	8.2µM	n	u	n
COCCCNC(=O)/C(C#N)=C/c1c(N2CCN(c3ccc(OC)cc3)CC2)nc2c(C)cccn2c1=O	23µM	u	15µM	n	n	n
O=C(Nc1ccccc1)c1ccc2c(c1)CCN2S(=O)(=O)c1ccccc1	u	n	u	n	u	n
CCc1cccc(C)c1NC(=O)CSc1nnc(C)o1	n	n	n	n	n	n
CCc1ccc(C2CC(c3cccc(Cl)c3)n3nc(N)nc3N2)cc1 (stereo unspecified)	15µM	n	15µM	n	n	n
COC(=O)[C@@H]1CCCN1C(=O)c1cnn(-c2ncc3c(n2)-c2ccccc2CCC3)c1C1CC1	u	x	16µM	x	x	x
COc1ccc(NC(=O)CC2C(=O)N(CCc3ccccc3)C(=S)N2Cc2cccnc2)cc1 (stereo unspecified)	u	15µM	u	u	n	n
CC(=O)Nc1c(Cl)cc2c(c1Cl)Cc1ccccc1-2	u	n	u	n	n	n
Cc1ccc(/C=N/NC(=O)NN(C)c2ncc(C(F)(F)F)cc2Cl)cc1	n	n	u	u	n	n
CN1CCN(c2ccc(Cl)cc2NC(=O)c2nn(-c3ccccc3)c(=O)c3ccccc23)CC1	u	n	9.2µM	n	n	n
O=C(c1cccs1)N1CCc2ccccc21	n	u	n	n	n	n
CCOc1ccc(CCNC(=O)C2Cc3ccccc3N2C(=O)CC)cc1OCC (stereo unspecified)	u	n	n	x	n	x
Cc1ccc(-c2ccccc2NC(=O)C2C3C=CC(C3)C2C(=O)O)o1 (stereo unspecified)	n	n	n	n	n	n
SMILES	DT40 TDP1 CPT	KB-V1 MDR tox	DT40 TDP1 no CPT	HT1080 IDH1KD tx	KB-3-1 tox	HT1080NT lethal
Cc1ccn(CCC(=O)NC2CCCc3c2cnn3-c2cccc(C)c2C)n1 (stereo unspecified)	u	n	n	n	u	n
CC(=O)N(c1ccccc1)C(C(=O)c1ccccc1)c1ccccc1 (stereo unspecified)	u	n	u	n	n	n
Cc1cccc(C)c1NC(=O)c1cccc2c1-c1ccccc1C2=O	u	n	u	n	n	n
CCCSS/C(CCO)=C(\C)N(C=O)Cc1cnc(C)nc1N	5.31µM	x	2.99µM	x	x	x
O=C(CN1CCN(S(=O)(=O)/C=C/c2ccccc2)CC1)NCC(F)(F)F	n	n	n	n	n	n
Cc1ccc(C)c(Nc2ccc(C(=O)NCCc3ccccc3)cn2)c1	u	n	n	n	n	n
Fc1ccc(CSc2ncnc3c2ncn3C2CCCCO2)cc1 (stereo unspecified)	u	21µM	u	n	n	n
Cc1c(CN2CCOc3c(cc(-c4ncc(C(F)(F)F)cc4Cl)cc3OCC3CCCO3)C2)cnn1C (stereo unspecified)	n[9.04 µM]	x	n	x	x	x
O=NN(Cc1cccnc1)C(=O)NC1CCCCC1	u	n	u	n	n	n
Cc1ccc(SCc2c(C#N)c3ccccc3n2C)cc1	20.6µM	n	20.6µM	n	n	n
COc1ccc(Cl)cc1N=Cc1c(O)c2ccccc2oc1=O	16.4µM	n	u	n	n	n
O=C(NCC1CCN(Cc2ccccc2F)CC1)Nc1ccc(F)c(Cl)c1	u	n	u	x	n	x
C/C=C/COc1nc2c(c(=O)n(C)c(=O)n2C)n1C	23.1µM	n	14.6µM	n	n	n
CCC1CCCCN1S(=O)(=O)c1ccc(C(=O)Nc2nnc(-c3cccs3)o2)cc1 (stereo unspecified)	6.31µM	5.01µM	6.31µM	14.1µM	u	8.91µM
CCOc1ccc(-n2c(SCC(=O)NC(C)CC)nc3n[nH]c(C)c3c2=N)cc1 (stereo unspecified)	u	n	18µM	u	n	u
COc1ccc(CCNC(=O)c2c(Nc3ccccc3C)sc(C(=O)c3ccccc3)c2N)cc1OC	u	n	9.2µM	x	n	x
COc1ccc(Cl)cc1NC(=O)c1noc(C)c1[N+](=O)[O-]	2.9µM	n	2.3µM	n	n	n
Cc1cc(Nc2ccc(C(C)C)cc2)nc(-n2nc(C)cc2C)n1	0.58µM	x	0.82µM	x	x	x
CCCCN(CC)CCCNC(=O)c1cc2cc3ccc(C)cc3nc2o1	n	n	n	n	n	n
CC#CCN(CC#CC)S(=O)(=O)c1ccc(S(=O)(=O)N2CCOCC2)cc1	u	u	16µM	n	n	n
COc1ccccc1N1CCN(c2ncnc3onc(C)c23)CC1	u	u	14.6µM	x	n	x
CCN1CCCC1CNC(=O)c1cnn(-c2nccc(-c3cc(OC)ccc3OC)n2)c1C (stereo unspecified)	n	x	n	x	x	x
COc1ccc(C2/C=C\CN(C(=O)C3CCCC3)CC(=O)N2Cc2ccc(F)cc2)cc1 (stereo unspecified)	21µM	n	u	n	n	n
CCOc1ccc(NC(=O)CN(C)C(=O)c2ccc(NC3CC3)c([N+](=O)[O-])c2)cc1OCC	n	n	n	n	n	n
CCN(CC)C(=O)[C@H]1CC(CC(=O)NCC23CC4CC(CC(C4)C2)C3)C(=O)N2CCc3c([nH]c4ccccc34)[C@]12C (stereo partly specified)	16µM	n	8.2µM	n	n	n
O=C(C[N+]12CN3CN(CN(C3)C1)C2)c1ccc(Cl)cc1	u	n	u	x	n	x
